Results published in PMC4336329 (PLoS ONE, 2015).
Out of some 310,000 compounds screened, about 14,000 (4.5%) showed an effect of 50% or more. Effects have a minus sign here. Shown is part of a subset that was picked to be rich in strong results.

molecular target: human ether-à-go-go-related gene (hERG) potassium channel (human, UniProt Q12809); assay: primary screen, population patch clamp on CHO cells stably expressing hERG; higher = less effect of the substance
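Note: peak tail current of the secondary pulse compared with the same well before compound.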

human ether-à-go-go-related gene (hERG) potassium channel, sequence (Q12809 whole entry, looked up): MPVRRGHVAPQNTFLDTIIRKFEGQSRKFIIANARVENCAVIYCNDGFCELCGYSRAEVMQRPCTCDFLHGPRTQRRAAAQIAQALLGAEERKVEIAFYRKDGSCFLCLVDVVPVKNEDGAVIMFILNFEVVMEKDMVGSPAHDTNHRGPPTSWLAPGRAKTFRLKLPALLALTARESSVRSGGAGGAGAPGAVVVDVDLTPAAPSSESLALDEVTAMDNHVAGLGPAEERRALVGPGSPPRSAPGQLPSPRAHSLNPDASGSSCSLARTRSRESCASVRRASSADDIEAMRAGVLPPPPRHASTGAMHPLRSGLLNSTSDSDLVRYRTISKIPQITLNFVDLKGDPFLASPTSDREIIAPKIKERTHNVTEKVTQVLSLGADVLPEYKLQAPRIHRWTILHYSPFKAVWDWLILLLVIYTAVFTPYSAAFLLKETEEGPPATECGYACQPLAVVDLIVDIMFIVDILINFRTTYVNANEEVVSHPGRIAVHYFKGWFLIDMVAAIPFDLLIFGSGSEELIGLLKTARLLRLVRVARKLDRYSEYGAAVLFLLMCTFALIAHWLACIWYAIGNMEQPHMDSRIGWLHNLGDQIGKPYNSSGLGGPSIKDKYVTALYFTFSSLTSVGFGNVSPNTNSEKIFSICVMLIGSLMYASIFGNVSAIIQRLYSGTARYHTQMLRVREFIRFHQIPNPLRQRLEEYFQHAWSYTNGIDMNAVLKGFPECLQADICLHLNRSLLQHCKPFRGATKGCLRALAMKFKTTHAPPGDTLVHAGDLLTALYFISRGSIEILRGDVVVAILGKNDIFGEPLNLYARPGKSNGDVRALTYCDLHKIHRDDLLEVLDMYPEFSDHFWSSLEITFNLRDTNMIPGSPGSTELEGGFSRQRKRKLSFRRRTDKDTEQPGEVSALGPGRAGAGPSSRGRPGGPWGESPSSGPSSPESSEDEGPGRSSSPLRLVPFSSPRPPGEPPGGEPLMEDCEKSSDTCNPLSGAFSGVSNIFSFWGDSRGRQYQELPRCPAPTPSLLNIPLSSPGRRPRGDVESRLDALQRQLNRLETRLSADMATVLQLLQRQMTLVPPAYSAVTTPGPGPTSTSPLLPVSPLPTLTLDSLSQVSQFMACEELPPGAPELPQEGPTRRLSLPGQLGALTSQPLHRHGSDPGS

Structure (SMILES)	hERG current change (%, negative = inhibition) at 10uM [%]
CCc1ccc(CNC(=O)C2CCC(=O)N(CCc3ccc(Cl)cc3)C2)nc1 (stereo not drawn)	-67
Cc1ccc(N(CC(=O)NCc2ccccc2)C(=O)CCC(=O)Nc2ccccn2)cc1C	16.4
COc1ccc(N2CCN(C(=O)C3CCN(S(=O)(=O)c4ccc(C)cc4)CC3)CC2)cc1	-10.2
CCOc1ccccc1NC(=O)NC1(C(=O)N2CCOCC2)CCCCC1	15.6
CCc1n[nH]c(=S)n1/N=C/c1ccc(NC(C)=O)cc1	13
O=C(CN1C2CCCC1CC(NC(=O)c1ccccc1)C2)NC1CC1 (stereo not drawn)	26.9
CCOC(=O)C(CC)(CCC(=O)O)c1csc(Nc2ccc(C)cc2)n1 (stereo not drawn)	16.5
COc1ccccc1NC(=O)NNC(=O)C(C)Oc1ccc2ccccc2c1 (stereo not drawn)	9.36
COc1cccc(-n2ccnc2SCC(=O)Nc2cc(C)on2)c1	14.1
CN(Cc1ccccc1)C(=O)CCS(=O)(=O)c1cc2c(cc1Cl)NC(=O)CO2	-38.9
Cn1c(-c2cccc3ccccc23)n[nH]c1=S	21.9
CCOc1cccc(CN2CCN(CCc3ccccc3)C(CCO)C2)c1O (stereo not drawn)	-69.7
CCOCCCNCc1cccc(OC)c1.O=C(O)C(=O)O	3.11
CCN(CC)Cc1c(C(=O)N/N=C/c2cccnc2)nnn1-c1nonc1N	-10.9
COc1cc(C(=O)NCC(c2cccs2)N2CCOCC2)cc(OC)c1OC (stereo not drawn)	11.5
CC(C)(C)c1ccc(OC(=O)c2ccc3snnc3c2)cc1	20.4
CN(C)S(=O)(=O)c1ccc(C(=O)Nc2ccccc2OC(F)(F)C(F)F)cc1	-16.6
COc1ccc(CC(=O)N2N=C(C)CC2(O)c2cccnc2)cc1OC (stereo not drawn)	-17
O=C(COc1ccc2ccccc2c1)N1CCN(C2CCN(Cc3ccccc3)CC2)CC1	-77.7
CCOC(=O)c1c(C)oc2c1cc(NS(=O)(=O)c1ccc(C(=O)O)cc1)c1ccccc12	-60.7
c1ccc(CCCCN2CCN=C2Nc2ccccc2)cc1	-42

Structure (SMILES)	hERG current change (%, negative = inhibition) at 10uM [%]
COCC(=O)N1CCC(Oc2ccc(C(=O)NCc3cc(C(C)C)no3)cc2)CC1	-2.22
O=C(Nc1ccccc1Cl)c1sccc1-c1ccccc1	-2.39
O=C(COC(=O)CNC(=O)c1ccccc1F)Nc1ccc2[nH]c(=O)[nH]c2c1	10.2
COc1ccc(C2CC(=O)C=C(NCC3CCCO3)C2)cc1 (stereo not drawn)	-9.1
Cc1ccc(C(=O)N(C)Cc2ccccc2)cc1S(=O)(=O)N1CCOCC1	-12.8
COc1ccc(N2CCN(C(=O)CCC(=O)NNc3nc4ccccc4c4nc(C)nn34)CC2)cc1	-29.1
CCn1cnc2cc(NCc3ccc(Br)cc3)ccc21	-61.3
CCOc1ccc(C(=O)Nc2cccc3nsnc23)cc1[N+](=O)[O-]	5.23
O=C(c1ccc(N2CCN(C3CC(=O)N(c4ccc(F)cc4)C3=O)CC2)cc1)c1cccnc1 (stereo not drawn)	-50.6
Cc1ccc(C(=O)CN(CCC(=O)O)S(=O)(=O)c2ccc([N+](=O)[O-])cc2)cc1	-25.7
O=C(CSc1nc2ccccc2c(=O)n1Cc1ccco1)N1CCCCCC1	-76.4
CCCn1c(CN2CCN(C)CC2)nc2ccccc21	-9.68
COc1ccc(OC)c(NC(=O)CSc2nnc(Cc3cccn3C)n2-c2ccc(F)cc2)c1	-10.4
CNC(=O)OCc1cccc(COC(=O)NC)n1.Cl	27.2
O=C(c1ccc(CN2CCc3ccccc3C2)cc1)N1CCN(c2ccccc2)CC1	-46.3
Cc1c(NC(=S)NC(=O)c2ccccc2Cl)c(=O)n(-c2ccccc2)n1C	33.4
Cc1sc(NC(=O)CSc2nnc(C(C)C)n2C)c(C#N)c1C	-1.79
Cc1ccc(CN2CCN(Cc3cccc(C)n3)CC2CCO)cc1 (stereo not drawn)	-40.2
O=C(c1ccc2c3c(cccc13)CC2)C1CCCN(CC2CC2)C1 (stereo not drawn)	-46.3
CCN(CC(=O)Nc1ccc(NC(C)=O)cc1)C(=O)c1cccc2ccccc12	1.23
O=C(Nc1ccnn1C1CCN(Cc2cccc(F)c2F)CC1)C1CCCC1	-23.2

Structure (SMILES)	hERG current change (%, negative = inhibition) at 10uM [%]
CCOc1ccc(-n2c(-c3ccc(Cl)cc3)c[n+]3c2SCC3)cc1.[Br-]	-80.9
COc1ccc(C)cc1NS(=O)(=O)c1ccc2c(c1)CCN2C(C)=O	-17.2
COc1ccccc1CC(=O)NC1CCN(Cc2ccccc2)CC1	1.52
COc1ccc(N2CCN(C(=O)c3ccc(CS(=O)(=O)c4ccccc4C)o3)CC2)cc1	-21.5
CC(=O)N1CCN(c2ccc(NC(=O)c3ccc(C)cc3)cc2)CC1	5.89
CCOC(=O)C1(Cc2cccc(OC)c2)CCN(Cc2cc(OC)ccc2OC)CC1	-67.2
CCCc1ccc(OCC(=O)NNC(=O)c2cccnc2)cc1	-10.9
COc1ccc(CCN(C)C/C=C/c2ccccc2)cc1OC	-64.6
COc1cc(CCN2C(=O)c3cccc4cccc(c34)C2=O)c(S(=O)(=O)NCCO)cc1OC	-23.8
O=S(=O)(c1cnc[nH]1)N1CCN(c2ccc(F)cc2)CC1	-3
Cc1cccc(NC(=O)C2C(c3ccccc3)C2(Cl)Cl)c1 (stereo not drawn)	-5.35
CCOc1cc(CN2CCN(c3ncccn3)CC2)ccc1OC	-4.8
COC(=O)c1cccc(N(CC(=O)NC2CCCC2)C(=O)CNC(=O)c2cccs2)c1	-1.26
O=C(O)c1ccc2c(c1)OCCOCCOCCOCCOCCO2	-64
CC(=O)c1cc(CN2CCC(N3CCC(C(=O)N4CCCC4)CC3)CC2)cs1	-2.23
CN(Cc1ccc(OC(F)F)cc1)C(=O)c1ccccc1Sc1ccccc1C#N	-60.5
COc1ccc(NC(=O)N2C[C@@H]3C[C@@H](C2)c2cccc(=O)n2C3)cc1	7.74
C=CCc1cc(Cl)ccc1OCCN(C)C.O=C(O)C(=O)O	-42
Cl.O=C(CN1CCCC(O)C1)N1c2ccccc2Sc2ccc(C(F)(F)F)cc21 (stereo not drawn)	-7.16
Cc1ccccc1OCCN1CCC(Cc2ccccc2)CC1.O=C(O)C(=O)O	-58.5
O=[N+]([O-])c1cccc(CN2CCCCCC2)c1	5.75

Structure (SMILES)	hERG current change (%, negative = inhibition) at 10uM [%]
CCCn1c(=N)n(CC(O)COc2cccc(C)c2)c2ccccc21.Cl (stereo not drawn)	-71.3
NC(=O)N/N=C/c1ccccc1OCC(=O)NCc1ccccc1	-3.76
CCOc1ccc(-n2ccnc2SCC(=O)Nc2nnc(CC)s2)cc1	-11.9
COc1ccc(C(CNC(=O)c2cccc(Br)c2)N2CCCC2)cc1 (stereo not drawn)	-31.6
CN1CCN(C(=O)CNC(=O)Cc2ccc(Cl)cc2)CC1	5.31
CC(C)CNc1nnnc2c1sc1nc(N3CCOCC3)c3c(c12)CC(C)(C)SC3	-20.8
O=C(COc1ccc(Cl)cc1Cl)Nc1ccc(CN2CCOCC2)cc1	15.4
O=C(C(NS(=O)(=O)c1cccc2nsnc12)c1ccccc1)N1CCN(c2ccccc2)CC1 (stereo not drawn)	-71.4
COc1ccc(CN2CCC(n3nccc3NC(=O)C3CC3)CC2)cc1O	-58.8
COc1ccc(COc2cc(-c3cccc(OC)c3)nc3ccc(NC(=O)C(C)C)cc23)cc1	3.04
O=C(CCC(=O)N1CCOc2ccc(Cl)cc21)NCc1ccccc1	-21.7
Cc1ccccc1CC1(CO)CCCN(C(=O)c2ccccc2Cl)C1 (stereo not drawn)	-81.5
O=C(O)CSc1nnc(Nc2ccccc2)n1-c1ccccc1	18.6
CN1C(C(=O)NCc2ccco2)CC2Cn3c(nc4ccccc43)C21 (stereo not drawn)	10.3
O=C(C(=O)N1CCCC1)c1c[nH]c2ccccc12	7.14
COc1cccc(NC(=O)c2cccc(OC)c2OC)c1	-0.56
Clc1ccc(/C=N/N2CCCCC2)cc1	7.36
O=C(CCCN1CCC(C(=O)c2ccc(F)cc2)CC1)c1ccc(F)cc1	-78.5
Cn1c(-c2ccc(F)cc2)cnc1NCc1ccccc1F.O=C(O)C(=O)O	-27.3
CCCCCCn1c(=O)c(F)cn(Cc2ccc(OC)c([N+](=O)[O-])c2)c1=O	-40.3
CCOc1cc2c(cc1OC)C(NC(=O)C(F)(F)F)CC2=O (stereo not drawn)	-0.243
